Screening data: PubChem BioAssay, Broad Institute
IDE exosite inh – insulin-degrading enzyme (human) exo-site inhibition; P14735; purified IDE, FL-6b probe fluorescence polarization; stronger effect = lower value; z-score at 20 µM; 6.3% of 17,000 active;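 active means z-score of -3 or lower, meaning strong loss of probe binding signal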;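 further: His-tagged human IDE residues 42-1019 made in E. coli with 30 nM FL-6b probe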
Target sequence (P14735 42-1019 limits assumed): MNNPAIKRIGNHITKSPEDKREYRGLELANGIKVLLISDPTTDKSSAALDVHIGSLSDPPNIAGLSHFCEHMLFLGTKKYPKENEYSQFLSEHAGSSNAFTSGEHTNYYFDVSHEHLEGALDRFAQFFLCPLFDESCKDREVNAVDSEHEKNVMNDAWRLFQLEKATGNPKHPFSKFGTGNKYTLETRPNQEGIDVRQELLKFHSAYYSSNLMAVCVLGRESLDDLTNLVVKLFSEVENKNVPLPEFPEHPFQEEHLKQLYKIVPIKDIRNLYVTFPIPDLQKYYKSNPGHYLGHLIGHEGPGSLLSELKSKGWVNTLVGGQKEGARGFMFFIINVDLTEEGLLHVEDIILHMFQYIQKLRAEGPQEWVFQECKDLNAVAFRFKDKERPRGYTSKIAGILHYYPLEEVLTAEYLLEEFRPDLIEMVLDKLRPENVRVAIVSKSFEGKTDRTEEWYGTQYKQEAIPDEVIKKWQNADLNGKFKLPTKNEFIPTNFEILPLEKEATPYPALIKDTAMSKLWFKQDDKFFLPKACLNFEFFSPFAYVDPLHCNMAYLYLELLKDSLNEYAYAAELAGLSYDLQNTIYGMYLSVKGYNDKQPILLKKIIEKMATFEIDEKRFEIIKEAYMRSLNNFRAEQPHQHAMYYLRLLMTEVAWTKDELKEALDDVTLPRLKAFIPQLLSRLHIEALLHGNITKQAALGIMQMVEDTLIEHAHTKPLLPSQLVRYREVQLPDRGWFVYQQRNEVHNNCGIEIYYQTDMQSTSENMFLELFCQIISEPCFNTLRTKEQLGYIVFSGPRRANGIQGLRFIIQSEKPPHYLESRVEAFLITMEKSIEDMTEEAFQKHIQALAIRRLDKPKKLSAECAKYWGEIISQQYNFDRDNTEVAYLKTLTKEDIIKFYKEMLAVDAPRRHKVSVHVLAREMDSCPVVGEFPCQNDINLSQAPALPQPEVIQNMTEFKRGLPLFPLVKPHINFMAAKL
Numbers without * were called inactive. The full list was thinned out, with hits kept by preference.

SMILES	IDE exosite inh
CCC(=O)NC[C@@H]1[C@@H](c2ccc(-c3cccc(F)c3)cc2)[C@@H](CO)N1CC1CC1	0.31
CCCNC(=O)N1CC(=O)N2[C@@H](CO)[C@H](c3ccc(C#Cc4cccc(OC)c4)cc3)[C@@H]2C1	-2.8
COc1ccc(-c2ccc([C@H]3[C@@H](CO)N4C(=O)CN(Cc5ccc(C)cc5)C[C@@H]34)cc2)cc1	4.7
COCC(=O)N1CC(=O)N2[C@@H](CO)[C@@H](c3ccc(C#Cc4cccc(OC)c4)cc3)[C@@H]2C1	-7*
COc1cccc(-c2ccc([C@H]3[C@H]4CN(Cc5cncnc5)CCCCN4[C@H]3CO)cc2)c1	-2
O=C(C1CCOCC1)N1CC2(C1)[C@@H](c1ccccc1)[C@H](CO)N2Cc1ccccc1F	0.82
N#C[C@H]1[C@@H](c2ccccc2C2=CCCCC2)[C@@H](CO)N1C(=O)NC1CCCC1	2.4
CC(C)NC(=O)N1CCCCN2[C@H](CO)[C@H](c3ccc(C#Cc4ccccc4)cc3)[C@H]2C1	-5*
CO[C@H]1CN(C)C(=O)c2ccc(NC(=O)c3cccc(F)c3)cc2OC[C@@H](C)NC[C@@H]1C	1.2
O=C(c1ccc(F)cc1)N1CCCCN2[C@@H](CO)[C@@H](c3ccc(/C=C/c4ccccc4)cc3)[C@@H]2C1	-0.79
COc1ccc(C#Cc2ccc([C@@H]3[C@@H](CO)N4C(=O)CN(C(=O)c5ccncc5)C[C@@H]34)cc2)cc1	0.51
CN(C)C(=O)c1ccc(-c2ccc(C3[C@@H]4CN(S(=O)(=O)Cc5ccccc5)C[C@H]3N4)cc2)cc1 (stereo partly specified)	-4.2*
NCC[C@H]1CC[C@@H](NS(=O)(=O)c2ccc(Cl)cc2)[C@H](CO)O1	0.82
Cc1ccccc1-c1ccc([C@H]2[C@H](CO)N3C(=O)CN(C(=O)NC4CCCC4)C[C@@H]23)cc1	-21*
O=C(c1ccncc1)N1CC(=O)N2[C@@H](CO)[C@@H](c3ccc(-c4ccccc4F)cc3)[C@@H]2C1	-1.6
O=C(c1ccccc1)N1CC(=O)N2[C@H](CO)[C@@H](c3ccc(C#Cc4ccccc4)cc3)[C@@H]2C1	-0.2
CCCNC(=O)N1CC(=O)N2[C@H](CO)[C@H](c3ccc(C#Cc4ccc(F)cc4)cc3)[C@@H]2C1	-0.11
C[C@@H]1CN([C@H](C)CO)C(=O)c2cc(NC(=O)Nc3cccc4ccccc34)ccc2O[C@@H](C)CCCCO[C@@H]1CN(C)S(=O)(=O)c1cn(C)cn1	-7.1*
CCC(=O)N1CC(=O)N2[C@H](CO)[C@@H](c3ccc(-c4ccccc4F)cc3)[C@H]2C1	0.87
Cc1cccc(S(=O)(=O)N2CCCCN3[C@H](C2)[C@H](c2ccc(C#CC4CC4)cc2)[C@@H]3CO)c1	2.3
CCCC#Cc1ccc([C@@H]2[C@H](CO)N3CCCCN(Cc4cccnc4)C[C@@H]23)cc1	0.86
C[C@@H]1CN([C@H](C)CO)C(=O)c2cc(NS(=O)(=O)c3cn(C)cn3)ccc2O[C@@H](C)CCCCO[C@H]1CN(C)C(=O)Nc1ccc(C(F)(F)F)cc1	-0.32
Cn1cnc(S(=O)(=O)N2CCCCN3[C@H](C2)[C@H](c2ccc(C4=CCCCC4)cc2)[C@@H]3CO)c1	0.24
COCC(=O)N1CC(=O)N2[C@H](CO)[C@H](c3ccc(C#Cc4cccnc4)cc3)[C@H]2C1	2
O=C(c1ccncc1)N1CC(=O)N2[C@H](CO)[C@@H](c3ccc(-c4ccccc4F)cc3)[C@H]2C1	0.35
SMILES	IDE exosite inh
COCC(=O)N1[C@H](C#N)[C@@H](c2ccc(-c3cccc(F)c3)cc2)[C@@H]1CO	-0.64
CC(=O)N1[C@@H](CO)[C@H](c2ccccc2)[C@@H]1CN(C(=O)NC(C)C)C1CCCC1	2.1
COc1cccc(-c2ccc([C@@H]3[C@@H](CO)N4CCCCN(Cc5cncnc5)C[C@H]34)cc2)c1	0.32
CCCNC(=O)N1CC(=O)N2[C@H](C1)[C@H](c1ccc(-c3cccc(C)c3)cc1)[C@@H]2CO	-14*
COc1ccc(-c2ccc(C3[C@@H]4CN(S(=O)(=O)c5ccccc5C)C[C@H]3N4)cc2)cc1 (stereo partly specified)	-0.84
CN1C(=O)c2cc(NC(=O)Nc3ccc(Cl)cc3)ccc2OC[C@@H]2O[C@H](CC(=O)NCCN3CCCCC3)CC[C@H]21	-0.35
CN(C)CC(=O)N1[C@H](C#N)[C@@H](c2ccc(-c3cccc(C(=O)N(C)C)c3)cc2)[C@@H]1CO	-0.67
CC(=O)N1[C@H](CN(C(=O)c2ccccc2)C(C)C)[C@@H](c2ccccc2)[C@@H]1CO	1.2
COc1ccc(-c2ccc([C@@H]3[C@@H](CO)N(C(=O)c4cccnc4)[C@H]3C#N)cc2)cc1	4.5
CCC(=O)N1CCCCN2[C@@H](CO)[C@@H](c3ccc(-c4ccc(F)cc4)cc3)[C@@H]2C1	0.52
O=C(Nc1ccc(C(F)(F)F)cc1)N[C@H]1C=C[C@H](CC(=O)N2CCCCC2)O[C@@H]1CO	0.52
O=C1CCCc2cnnn2COCCN1	-0.5
CN(C[C@@H]1N[C@H](CO)[C@@H]1c1ccc(-c2ccccc2)cc1)C(=O)C1CCC1	1.1
COc1ccc(S(=O)(=O)Nc2ccc3c(c2)CC(=O)N([C@H](C)CO)C[C@H](C)[C@H](CN(C)C(=O)Nc2c(C)noc2C)O3)cc1	1.1
COc1ccccc1C#Cc1ccc([C@@H]2[C@H](C#N)N(C(=O)C3CC3)[C@H]2CO)cc1	-9.3*
O=C(NC1CCCC1)N1CC(=O)N2[C@@H](CO)[C@H](c3ccc(/C=C/c4ccccc4)cc3)[C@@H]2C1	-6.5*
O=C(c1cccc(F)c1)N1CC(=O)N2[C@@H](CO)[C@@H](c3ccc(C#Cc4ccc(F)cc4)cc3)[C@@H]2C1	-0.9
O=C(C1CCCCC1)N1CC(=O)N2[C@@H](CO)[C@@H](c3ccc(-c4cccnc4)cc3)[C@@H]2C1	-0.39
O=S(=O)(c1ccccc1F)N1CCCCN2[C@H](C1)[C@@H](c1ccc(-c3cncnc3)cc1)[C@@H]2CO	3.8
CCCNC(=O)N1CC(=O)N2[C@H](CO)[C@@H](c3ccc(C#Cc4cccc(F)c4)cc3)[C@@H]2C1	-6.4*
COc1ccccc1-c1ccc([C@H]2[C@@H](C#N)N(C(=O)CN(C)C)[C@H]2CO)cc1	-3.7*
CCC(=O)N1CC(=O)N2[C@H](CO)[C@@H](c3ccc(C#Cc4cccc(F)c4)cc3)[C@@H]2C1	-1.1
O=C(C[C@H]1C[C@@H]2c3cc(NC(=O)C4CCOCC4)ccc3O[C@@H]2[C@H](CO)O1)NCc1cccnc1	1.2
Cc1cccc(-c2ccc([C@H]3[C@H](CO)N4CCCCN(C(=O)c5ccncc5)C[C@@H]34)cc2)c1	-1.4
O=C(c1ccc(F)cc1)N1CCCCN2[C@@H](CO)[C@@H](c3ccc(C#CC4(O)CCCC4)cc3)[C@@H]2C1	1.8
SMILES	IDE exosite inh
COc1ccc(S(=O)(=O)Nc2ccc3c(c2)C(=O)N([C@@H](C)CO)C[C@H](C)[C@@H](CN(C)S(=O)(=O)c2ccc(Cl)cc2)OCCCC[C@@H](C)O3)cc1	2
O=C(c1ccc(F)cc1)N1CCCCN2[C@H](CO)[C@@H](c3ccc(/C=C/c4ccccc4)cc3)[C@H]2C1	-2.3
OC[C@H]1[C@@H](c2ccc(/C=C/c3ccccc3)cc2)[C@@H]2CN(Cc3ccncc3)CCCCN12	-7.9*
Cc1ccccc1-c1ccc([C@H]2[C@H]3CN(C(=O)Nc4cccc(F)c4)CC(=O)N3[C@H]2CO)cc1	-0.76
Cc1ccccc1-c1ccc(C2[C@@H]3CN(Cc4cncnc4)C[C@H]2N3)cc1 (stereo partly specified)	-2.6
COc1cccc(-c2ccc3c(c2)[C@@H]2[C@@H](CCN2S(=O)(=O)C2=NC(C)C=N2)[C@H](CO)N3C)c1 (stereo partly specified)	2.4
COc1ccccc1-c1ccc([C@H]2[C@@H](CO)N(C(=O)C3CCOCC3)[C@H]2C#N)cc1	-8.3*
